# From the supplement of paper PMC4022240
# ± gives the standard deviation.
# T1: HaloTag-ATRX ADD domain (163-292)
# T1 chain: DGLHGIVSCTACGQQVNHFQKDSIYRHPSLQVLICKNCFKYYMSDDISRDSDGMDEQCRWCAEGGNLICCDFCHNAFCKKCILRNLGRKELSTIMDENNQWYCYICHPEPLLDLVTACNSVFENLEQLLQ
# Legend:
# Assay in all cases: peptide microarray binding signal (635 nm), min-max normalized on array (fraction of array maximum); higher = stronger binding
# Conditions in all cases: peptide region: H3 1-13
# [1] = biological target: T1, HaloTag-ATRX ADD domain (163-292)
# Method: (§1)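 Histone 13-mer peptides were synthesized as cellulose conjugates with a C-terminal 20-atom PEG linker and printed in triplicate on nitrocellulose. The sequence given is the unmodified backbone; PTMs (Kme1/2/3, Kac, Sph/Tph, Rme/Rme2a/Rme2s, Rcit) are listed in the label and the 'peptide modifications' condition. Slides were probed at 4 °C for 1 h with biotin-labelled (HQ)5-HaloTag reader fusions (ATRX-ADD, ING2-PHD) then streptavidin-Alexa647, or with rabbit histone antibodies then anti-rabbit Alexa647. The mean 635 nm signal of the triplicate spots was scaled 0-1 between the lowest and highest values on each array.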
# [2] = biological target: HaloTag-ING2 PHD (mouse Ing2 200-280)
# Method: as §1
# [3] = biological target: anti-H3K4me3 antibody ab8580
# Method: as §1
# [4] = biological target: anti-H3K9me3 antibody ab8898
# Method: as §1
# [5] = peptide modifications: H3R2me1 H3K4ac, binder concentration: 1:2,000 dilution
# [6] = peptide modifications: H3R2me1 H3K4ac, binder concentration: 1:10,000 dilution
# [7] = peptide modifications: H3R2cit H3K9me1, binder concentration: 1:2,000 dilution
# [8] = peptide modifications: H3R2cit H3K9me1, binder concentration: 1:10,000 dilution
# [9] = peptide modifications: H3R2me1, binder concentration: 1:2,000 dilution
# [10] = peptide modifications: H3R2me1, binder concentration: 1:10,000 dilution
# [11] = peptide modifications: H3R2me1 H3K4me1, binder concentration: 1:2,000 dilution
# [12] = peptide modifications: H3R2me1 H3K4me1, binder concentration: 1:10,000 dilution
# [13] = peptide modifications: H3R2cit H3K4me3, binder concentration: 1:2,000 dilution
# [14] = peptide modifications: H3R2cit H3K4me3, binder concentration: 1:10,000 dilution
# [15] = peptide modifications: H3R2me1 H3K4me2, binder concentration: 1:2,000 dilution
# [16] = peptide modifications: H3R2me1 H3K4me2, binder concentration: 1:10,000 dilution
# [17] = peptide modifications: H3R2cit H3T6ph, binder concentration: 1:2,000 dilution
# [18] = peptide modifications: H3R2cit H3T6ph, binder concentration: 1:10,000 dilution
# [19] = peptide modifications: H3R2cit H3K9me2, binder concentration: 1:2,000 dilution
# [20] = peptide modifications: H3R2cit H3K9me2, binder concentration: 1:10,000 dilution
# [21] = peptide modifications: H3R2me1 H3K4me3, binder concentration: 1:2,000 dilution
# [22] = peptide modifications: H3R2me1 H3K4me3, binder concentration: 1:10,000 dilution
# [23] = peptide modifications: H3K9me2 H3S10ph, binder concentration: 1:2,000 dilution
# [24] = peptide modifications: H3K9me2 H3S10ph, binder concentration: 1:10,000 dilution
binder,measurement,setting,value
ARTKQTARKSTGG [H3 1-13 A Rme T Kac Q T A R K S T G G],peptide microarray binding signal,"[1]; peptide modifications: H3R2me1 H3K4ac, binder concentration: 50 nM",0.00636 ± 0.00044
same,peptide microarray binding signal,"[1]; peptide modifications: H3R2me1 H3K4ac, binder concentration: 500 nM",0.00867 ± 0.00048
same,peptide microarray binding signal,"[2]; peptide modifications: H3R2me1 H3K4ac, binder concentration: 10 nM",0.0133 ± 0.0026
same,peptide microarray binding signal,"[2]; peptide modifications: H3R2me1 H3K4ac, binder concentration: 100 nM",0.0738 ± 0.0056
same,peptide microarray binding signal,[3]; [5],0.00115 ± 0.0001
same,peptide microarray binding signal,[3]; [6],0.001541 ± 1.5e-05
same,peptide microarray binding signal,[4]; [5],0.00402 ± 0.0014
same,peptide microarray binding signal,[4]; [6],0.0011 ± 2.2e-05
ARTKQTARKSTGG [H3 1-13 A Rcit T K Q T A R Kme S T G G],peptide microarray binding signal,"[1]; peptide modifications: H3R2cit H3K9me1, binder concentration: 50 nM",0.0233 ± 0.0034
same,peptide microarray binding signal,"[1]; peptide modifications: H3R2cit H3K9me1, binder concentration: 500 nM",0.0804 ± 0.019
same,peptide microarray binding signal,"[2]; peptide modifications: H3R2cit H3K9me1, binder concentration: 10 nM",0.0313 ± 0.0068
same,peptide microarray binding signal,"[2]; peptide modifications: H3R2cit H3K9me1, binder concentration: 100 nM",0.0512 ± 0.0034
same,peptide microarray binding signal,[3]; [7],0.00831 ± 0.0015
same,peptide microarray binding signal,[3]; [8],0.0097 ± 0.00085
same,peptide microarray binding signal,[4]; [7],0.0064 ± 0.00042
same,peptide microarray binding signal,[4]; [8],0.00375 ± 0.00014
ARTKQTARKSTGG [H3 1-13 A Rme T K Q T A R K S T G G],peptide microarray binding signal,"[1]; peptide modifications: H3R2me1, binder concentration: 50 nM",0.0145 ± 0.00019
same,peptide microarray binding signal,"[1]; peptide modifications: H3R2me1, binder concentration: 500 nM",0.0334 ± 0.0026
same,peptide microarray binding signal,"[2]; peptide modifications: H3R2me1, binder concentration: 10 nM",0.0175 ± 0.0043
same,peptide microarray binding signal,"[2]; peptide modifications: H3R2me1, binder concentration: 100 nM",0.0456 ± 0.0031
same,peptide microarray binding signal,[3]; [9],0.000698 ± 1.7e-05
same,peptide microarray binding signal,[3]; [10],0.000742
same,peptide microarray binding signal,[4]; [9],0.00202 ± 0.0002
same,peptide microarray binding signal,[4]; [10],0.000461
ARTKQTARKSTGG [H3 1-13 A Rme T Kme Q T A R K S T G G],peptide microarray binding signal,"[1]; peptide modifications: H3R2me1 H3K4me1, binder concentration: 50 nM",0.00746 ± 0.00026
same,peptide microarray binding signal,"[1]; peptide modifications: H3R2me1 H3K4me1, binder concentration: 500 nM",0.0155 ± 0.00095
same,peptide microarray binding signal,"[2]; peptide modifications: H3R2me1 H3K4me1, binder concentration: 10 nM",0.0585 ± 0.006
same,peptide microarray binding signal,"[2]; peptide modifications: H3R2me1 H3K4me1, binder concentration: 100 nM",0.147 ± 0.034
same,peptide microarray binding signal,[3]; [11],0.0545 ± 0.02
same,peptide microarray binding signal,[3]; [12],0.023 ± 0.0071
same,peptide microarray binding signal,[4]; [11],0.00248 ± 0.00029
same,peptide microarray binding signal,[4]; [12],0.00127 ± 1.3e-05
ARTKQTARKSTGG [H3 1-13 A Rcit T Kme3 Q T A R K S T G G],peptide microarray binding signal,"[1]; peptide modifications: H3R2cit H3K4me3, binder concentration: 50 nM",0.0156 ± 0.00085
same,peptide microarray binding signal,"[1]; peptide modifications: H3R2cit H3K4me3, binder concentration: 500 nM",0.0357 ± 0.0095
same,peptide microarray binding signal,"[2]; peptide modifications: H3R2cit H3K4me3, binder concentration: 10 nM",0.131 ± 0.042
same,peptide microarray binding signal,"[2]; peptide modifications: H3R2cit H3K4me3, binder concentration: 100 nM",0.19 ± 0.089
same,peptide microarray binding signal,[3]; [13],0.476 ± 0.19
same,peptide microarray binding signal,[3]; [14],0.28 ± 0.066
same,peptide microarray binding signal,[4]; [13],0.0852 ± 0.028
same,peptide microarray binding signal,[4]; [14],0.0601 ± 0.039
ARTKQTARKSTGG [H3 1-13 A Rme T Kme2 Q T A R K S T G G],peptide microarray binding signal,"[1]; peptide modifications: H3R2me1 H3K4me2, binder concentration: 50 nM",0.00715 ± 0.0002
same,peptide microarray binding signal,"[1]; peptide modifications: H3R2me1 H3K4me2, binder concentration: 500 nM",0.017 ± 0.0047
same,peptide microarray binding signal,"[2]; peptide modifications: H3R2me1 H3K4me2, binder concentration: 10 nM",0.219 ± 0.059
same,peptide microarray binding signal,"[2]; peptide modifications: H3R2me1 H3K4me2, binder concentration: 100 nM",0.175 ± 0.047
same,peptide microarray binding signal,[3]; [15],0.269 ± 0.14
same,peptide microarray binding signal,[3]; [16],0.0639 ± 0.0072
same,peptide microarray binding signal,[4]; [15],0.00439 ± 0.0014
same,peptide microarray binding signal,[4]; [16],0.00392 ± 0.00093
ARTKQTARKSTGG [H3 1-13 A Rcit T K Q Tph A R K S T G G],peptide microarray binding signal,"[1]; peptide modifications: H3R2cit H3T6ph, binder concentration: 50 nM",0.00621 ± 0.00039
same,peptide microarray binding signal,"[1]; peptide modifications: H3R2cit H3T6ph, binder concentration: 500 nM",0.0199 ± 0.0043
same,peptide microarray binding signal,"[2]; peptide modifications: H3R2cit H3T6ph, binder concentration: 10 nM",0.00382 ± 0.00065
same,peptide microarray binding signal,"[2]; peptide modifications: H3R2cit H3T6ph, binder concentration: 100 nM",0.0157 ± 0.0039
same,peptide microarray binding signal,[3]; [17],0.00345 ± 0.00082
same,peptide microarray binding signal,[3]; [18],0.00348 ± 0.00034
same,peptide microarray binding signal,[4]; [17],0.00166 ± 0.00026
same,peptide microarray binding signal,[4]; [18],0.00173 ± 0.00011
ARTKQTARKSTGG [H3 1-13 A Rcit T K Q T A R Kme2 S T G G],peptide microarray binding signal,"[1]; peptide modifications: H3R2cit H3K9me2, binder concentration: 50 nM",0.0526 ± 0.0021
same,peptide microarray binding signal,"[1]; peptide modifications: H3R2cit H3K9me2, binder concentration: 500 nM",0.112 ± 0.0057
same,peptide microarray binding signal,"[2]; peptide modifications: H3R2cit H3K9me2, binder concentration: 10 nM",0.0306 ± 0.0059
same,peptide microarray binding signal,"[2]; peptide modifications: H3R2cit H3K9me2, binder concentration: 100 nM",0.056 ± 0.011
same,peptide microarray binding signal,[3]; [19],0.0151 ± 0.001
same,peptide microarray binding signal,[3]; [20],0.013 ± 0.0011
same,peptide microarray binding signal,[4]; [19],0.0265 ± 0.0012
same,peptide microarray binding signal,[4]; [20],0.00986 ± 0.00045
ARTKQTARKSTGG [H3 1-13 A Rme T Kme3 Q T A R K S T G G],peptide microarray binding signal,"[1]; peptide modifications: H3R2me1 H3K4me3, binder concentration: 50 nM",0.00765 ± 0.00016
same,peptide microarray binding signal,"[1]; peptide modifications: H3R2me1 H3K4me3, binder concentration: 500 nM",0.0187 ± 0.00094
same,peptide microarray binding signal,"[2]; peptide modifications: H3R2me1 H3K4me3, binder concentration: 10 nM",0.267 ± 0.048
same,peptide microarray binding signal,"[2]; peptide modifications: H3R2me1 H3K4me3, binder concentration: 100 nM",0.215 ± 0.13
same,peptide microarray binding signal,[3]; [21],0.449 ± 0.19
same,peptide microarray binding signal,[3]; [22],0.243 ± 0.053
same,peptide microarray binding signal,[4]; [21],0.106 ± 0.018
same,peptide microarray binding signal,[4]; [22],0.0312 ± 0.0012
ARTKQTARKSTGG [H3 1-13 A R T K Q T A R Kme2 Sph T G G],peptide microarray binding signal,"[1]; peptide modifications: H3K9me2 H3S10ph, binder concentration: 50 nM",0.0356 ± 0.0038
same,peptide microarray binding signal,"[1]; peptide modifications: H3K9me2 H3S10ph, binder concentration: 500 nM",0.0593 ± 0.0025
same,peptide microarray binding signal,"[2]; peptide modifications: H3K9me2 H3S10ph, binder concentration: 10 nM",0.00615 ± 8.7e-05
same,peptide microarray binding signal,"[2]; peptide modifications: H3K9me2 H3S10ph, binder concentration: 100 nM",0.0145 ± 0.0016
same,peptide microarray binding signal,[3]; [23],0.00119 ± 1.7e-05
same,peptide microarray binding signal,[3]; [24],0.000456 ± 3.6e-05
same,peptide microarray binding signal,[4]; [23],0.0144 ± 0.0017
same,peptide microarray binding signal,[4]; [24],0.00375 ± 0.00021
